A selection: hits, their analogues and other compounds. The true share with any hit is near 1.4%.
LANA-H2B inh: blocks KSHV LANA binding to histone H2A/H2B; Q9QR71; cell-free LANA-H2A/H2B peptide, fluorescence polarization; inhibition, % (concentration not given with the values); 0.6% of 320,000 active; AID 2629; in the data active means inhibition mostly above about 10%, no sharp cut-off; inactive means mostly below about 6.7%
LYPLA2 counter: counter-screen for PME1 inhibitors: inhibitors of human LYPLA2; O95372; AID 2177; recombinant LYPLA2, FP-Rh probe fluorescence polarization; inhibition, % at 5.9 µM; 0.38% of 320,000 active;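 active means inhibition above the screen-wide mean plus 3 SD, limit set per campaign, cut at about 26% in these data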
LYPLA1 inh: counter-screen for PME1 inhibitors: inhibitors of human LYPLA1; recombinant LYPLA1, FP-Rh probe fluorescence polarization; inhibition, % at 5.9 µM; 0.16% of 320,000 active; AID 2174;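 active means inhibition above the mean of all tested compounds plus 3 SD, set per campaign, cut at about 14% in these data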;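 further: inhibitors block serine hydrolase probe labeling of LYPLA1 so polarization falls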
Target sequence (O75608 whole entry, looked up): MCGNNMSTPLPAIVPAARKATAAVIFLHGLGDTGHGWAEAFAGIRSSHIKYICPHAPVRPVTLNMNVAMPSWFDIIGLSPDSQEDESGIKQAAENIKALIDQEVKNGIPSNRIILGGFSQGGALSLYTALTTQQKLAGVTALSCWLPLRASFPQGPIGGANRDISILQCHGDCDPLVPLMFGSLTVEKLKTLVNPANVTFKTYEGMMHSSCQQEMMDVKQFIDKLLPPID
ZTA DNA inh: blocks Epstein-Barr virus ZTA, an EBNA-1 counter-screen; ZTA-DNA binding, fluorescence polarization; inhibition, % at 11 µM; 0.15% of 320,000 active; in the data active means inhibition above about 33%
Target sequence (P03206 whole entry, looked up): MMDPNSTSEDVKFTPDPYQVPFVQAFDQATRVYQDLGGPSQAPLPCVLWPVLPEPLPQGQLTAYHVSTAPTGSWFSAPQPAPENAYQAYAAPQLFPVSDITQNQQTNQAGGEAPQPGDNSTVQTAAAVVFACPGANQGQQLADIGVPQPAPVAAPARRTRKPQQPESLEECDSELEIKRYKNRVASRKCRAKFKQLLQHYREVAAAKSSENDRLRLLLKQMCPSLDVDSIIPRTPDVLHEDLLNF
EBNA-1 inhibitor: blocks EBNA-1 binding to DNA. EBNA-1 DNA binding, fluorescence polarization. inhibition, % at 14.8 µM. 0.34% of 300,000 active. AID 1950; in the data active means inhibition above about 28%
ZTA inh confirm: EBV ZTA DNA binding inhibition, confirmation; shares compounds with ZTA DNA inh; Zta-ZRE DNA binding, fluorescence polarization; inhibition, % at 11.1 µM; 30% of 320 active; AID 2361;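 active means mean inhibition across triplicate runs above the hit threshold derived for the original primary screen, cut at about 33% in these data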
EBNA1 counter: EBNA-1 DNA binding inhibition, counter-screen for ZTA; fluorescence polarization; shares compounds with ZTA DNA inh; AID 2362; inhibition, % at 14.8 µM; 320 tested, under 10 active; call rule not given here
Of the large screens only hits and unclear results are named; the others gave an inactive call (follow-up assays come after a bar, where shown); ! = not confirmed by another sample.

CCC(C)[C@H](NC(=O)C1CC(=O)N(c2ccc3c(c2)OCCO3)C1)C(=O)N1CCCCC1 (stereo partly specified)	none
COC(=O)c1ccc(NC(=O)CSc2nn3c(=O)c(C)nnc3s2)cc1	none
CCCCC1(C)NC(=O)N(CC(=O)Nc2ccc(S(=O)(=O)N3CCOCC3)cc2)C1=O (stereo unspecified)	ZTA DNA inh 47 | ZTA inh confirm inactive | EBNA1 counter inactive
Cc1c(C)n(Cc2ccccc2)c2ncnc(NN)c12	ZTA DNA inh 39 | ZTA inh confirm inactive | EBNA1 counter inactive
COc1ccc(CCNC(=O)c2cnccn2)cc1	none
CC(=O)NCCSCCNC(C)=O	none
COC(=O)CSc1nnc([C@H](Cc2ccccc2)NC(=O)OC(C)(C)C)o1	ZTA DNA inh 90 | ZTA inh confirm inactive | EBNA1 counter inactive
Cn1c(SCC(=O)N2CCN(c3ccccc3)CC2)nnc1-c1ccncc1	ZTA DNA inh 38 | ZTA inh confirm inactive | EBNA1 counter inactive
Cc1ccc(CN2CCN(/N=C/c3ccc(O)c(O)c3)CC2)cc1	none
Cc1cc(C)nc(Nc2n[nH]c(-c3ccccc3C)n2)n1	none
COc1ccccc1N=Nc1ccc(O)c2ncccc12	none
O=C(Nc1ccccc1NC(=O)c1ccccc1F)c1ccccc1F	none (no result: LYPLA2 counter, LYPLA1 inh, ZTA DNA inh, EBNA-1 inhibitor)
CCc1nnc(NS(=O)(=O)c2ccc(NC(=S)NC(=O)/C=C/c3ccccc3)cc2)s1	ZTA DNA inh 37 | ZTA inh confirm inactive | EBNA1 counter inactive
CN(C(=O)CSc1nc2[nH]ncc2c(=O)[nH]1)c1ccccc1	none
CC1(C)Cc2c(cnn2-c2ccc(F)cc2)C(NC(=O)CCn2cncn2)C1 (stereo unspecified)	none
CCn1cc(CCCC(=O)NCc2ccc(OC)cc2)c2ccccc21	none (no result: LYPLA2 counter, LYPLA1 inh, ZTA DNA inh, EBNA-1 inhibitor)
CN1CCN(C(=O)c2cc(=O)c3cc(Cl)cc(Cl)c3o2)CC1	none
N=C1/C(=C\c2coc3ccccc3c2=O)C(=O)N=C2SC(c3ccncc3)=NN12	ZTA DNA inh 39 | ZTA inh confirm 63 | EBNA1 counter inactive
O=C(C1CCN(S(=O)(=O)c2ccc(Br)s2)CC1)N1CCCCC1	none
CCN1CCN(Cc2ccc(NC(=O)c3ccc(C)c(NC(=O)C(=O)c4c[nH]c5ccccc45)c3)cc2C(F)(F)F)CC1	ZTA DNA inh 40! | ZTA inh confirm inactive | EBNA1 counter inactive
Cc1ccc2sc(NC(=O)CSc3nc(C)cc(C)c3C#N)nc2c1	ZTA DNA inh 38 | ZTA inh confirm inactive | EBNA1 counter inactive
COc1ccc(NC(=O)CSc2nc3sc4c(c3c(=O)n2-c2ccc(OC)cc2)CCN(C)C4)cc1	ZTA DNA inh 34 | ZTA inh confirm inactive | EBNA1 counter inactive
COc1ccc(S(=O)(=O)/N=C2\C=C(Nc3ccc(O)cc3)C(=O)c3ccccc32)cc1	ZTA DNA inh 35 | ZTA inh confirm inactive | EBNA1 counter inactive
O=C1/C(=C/c2ccc(O)cc2)SC(=S)N1Cc1cccnc1	ZTA DNA inh 77 | ZTA inh confirm inactive | EBNA1 counter inactive
Cc1nn(CC(=O)Nc2ccc(C(=O)N3CCCC3)cc2)c(=O)c2ccccc12	none
C=CCN(Cc1ccc(Cl)s1)C(=O)c1cc(S(=O)(=O)N2CCOCC2)ccc1F	none (no result: EBNA-1 inhibitor)
Cc1cc(Nc2cccc(F)c2)n2nc(C)nc2n1	ZTA DNA inh 107 | ZTA inh confirm inactive | EBNA1 counter inactive
COc1cc(CNCCc2c[nH]c3ccccc23)ccc1OCc1ccc(F)cc1	ZTA DNA inh 35 | ZTA inh confirm inactive | EBNA1 counter inactive
O=C(NCc1ccccn1)c1cccc(S(=O)(=O)NCc2ccccc2)c1	none
O=C(Nc1ccc2oc(-c3ccncc3)nc2c1)c1ccc2c(c1)OCO2	ZTA DNA inh 50 | ZTA inh confirm 76 | EBNA1 counter inactive
COc1cc(O)c2c(c1)OC(c1ccc(O)cc1)CC2=O (stereo unspecified)	ZTA DNA inh 34 | ZTA inh confirm inactive | EBNA1 counter inactive
O=C(c1ccc(Cl)c(NC2=NC3CS(=O)(=O)CC3S2)c1)N1CCN(c2ccc(F)cc2)CC1 (stereo unspecified)	none
CCC(C(=O)O)n1cnc2scc(-c3ccc(C)c(C)c3)c2c1=O (stereo unspecified)	ZTA DNA inh 117 | ZTA inh confirm inactive | EBNA1 counter inactive
O=C(CNC(=O)C1(c2ccccc2)CC1)Nc1ccc(F)c(F)c1	none
CCOC(=O)C1(C)NC(c2cccc(C)c2)C2C(=O)N(c3ccccc3)C(=O)C21 (stereo unspecified)	ZTA DNA inh active | ZTA inh confirm inactive | EBNA1 counter inactive
Cc1nn(CC(=O)Nc2ccc(C(=O)N3CCCCC3)cc2)c(=O)c2ccccc12	ZTA DNA inh 35 | ZTA inh confirm inactive | EBNA1 counter inactive
CCc1ccc(Nc2ncc3c(n2)CC(C)(C)CC3=O)cc1	none
CN(C)CCNC(=O)C(=O)Nc1cc2c3c(c1)CCC(=O)N3CCC2	none
C#CCOCCOCCOCCNc1nc(N2CCN(C(=O)CCCCCCCCCCNC(=O)[C@H](CCCCN)n3cc(CCO)nn3)CC2)nc(N2CCN(C(=O)CCCCCCCCCCNC(=O)[C@H](CCCN=C(N)N)n3cc(C[C@@H](C)CC)nn3)CC2)n1	ZTA DNA inh 36 | ZTA inh confirm 65 | EBNA1 counter inactive
CCOc1ccc(N(CC(=O)N2CCOCC2)S(=O)(=O)c2ccc(Cl)cc2)cc1	none
CN(C)c1ccc(N=C/C=C2\N(C)c3ccccc3C2(C)C)cc1	ZTA DNA inh 163 | ZTA inh confirm inactive | EBNA1 counter inactive
Cc1nc(-c2ccccn2)nc(N(C)c2ccccc2)c1Cl	none
Cc1cccc(N2CCN(C(=O)c3ccc(NS(=O)(=O)c4c(C)noc4C)cc3)CC2)c1C	none
O=S(=O)(NCCSc1ccc(Cl)cc1)c1ccc2c(c1)OCCO2	ZTA DNA inh 33 | ZTA inh confirm inactive | EBNA1 counter inactive
C#CCOCCOCCOCCNc1nc(N2CCOCC2)nc(N2CCN(C(=O)CCCCCCCCCCNC(=O)Cn3cc(CCCCCN)nn3)CC2)n1	none
O=c1[nH]c(/C=C/c2ccc(Cl)cc2Cl)c([N+](=O)[O-])c(=O)[nH]1	ZTA DNA inh 55 | ZTA inh confirm 53 | EBNA1 counter inactive
C/C(=N\NC(=S)NCCc1ccccc1)c1ccc(C)cc1	none
COc1ccc(C(=O)N(Cc2ccco2)Cc2cc3cc(C)ccc3[nH]c2=O)cc1OC	none
CC(C)Oc1ccc(CCNC(=O)CC2C(=O)NCCN2C)cc1 (stereo unspecified)	ZTA DNA inh 52 | ZTA inh confirm inactive | EBNA1 counter inactive

Screening data (PubChem)
